PubChem BioAssay

Each molecule was assayed on Plasmodium falciparum Sir2 (PF13_0152, Sir2A) (assay: Plasmodium falciparum Sir2A binding compounds – biochemical, small-molecule microarray, 635 nm fluorescence, primary screen (AID 1098;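 also: score merges spot fluorescence intensity with its signal-to-noise ratio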)). Details: fluorescence 635 nm, higher = more signal.

**Q.** With CC1CC/C=C\[C@H]2OC34C=CCN(CCN5CCOCC5)C(=O)[C@H]3N(CCCO)C(=O)[C@@H]4C2C(=O)O1 (some centres not stated) as the molecule, how does the composite z-score read?
**A.** Its composite z-score is 0.367.

**Q.** For COC(=O)C[C@H]1O[C@@]2(C[C@@H]1[Si](C)(C)C)C(=O)N(C)c1ccccc12, which composite z-score is on record?
**A.** Its composite z-score is 0.0786.

**Q.** How did the composite z-score turn out when O=C1C2C=CC(C(O)c3cccs3)N(Nc3ccc([N+](=O)[O-])cc3)C2C(=O)N1c1ccccc1 (configuration not stated) was run?
**A.** The composite z-score was 0.672.

**Q.** With Cc1ccc(S[C@]2(C(=O)NCc3ccccc3)CC(=O)N(Cc3ccccc3C(F)(F)F)[C@@H]2c2ccc(CO)cc2)cc1 as the molecule, how does the composite z-score read?
**A.** Its composite z-score is 0.537.

**Q.** For O=C1[C@H]2C=C(I)[C@H](C[C@@H]2c2ccccc2)[C@@]12CO2, which composite z-score is on record?
**A.** Its composite z-score is -0.506.

**Q.** C=CC[C@@]12N=C(c3ccc(OCCCO)cc3)O[C@@H]1c1ccccc1N(CCC)C2=O was tested. Which composite z-score did it give?
**A.** The composite z-score was 1.58.

**Q.** With C=CCC(OC(C)=O)[C@@H]1[C@@H](N(Cc2cccc3ccccc23)C(=O)c2ccc(-c3ccccc3)cc2)c2cc(OCCCO)ccc2N1C(=O)Cc1ccc2ccccc2c1 (some centres not stated) as the molecule, how does the composite z-score read?
**A.** Its composite z-score is -0.121.

**Q.** For CCOC(=O)C1=CC[C@@H](c2ccccc2)N(S(=O)(=O)c2ccc(C)cc2)[C@H]1c1ccccc1I, which composite z-score is on record?
**A.** Its composite z-score is 0.88.

**Q.** O=C1O[C@H](c2ccccc2)[C@H](c2ccccc2)N2[C@H]1[C@@H](C(=O)O)[C@]1(C(=O)Nc3ccc(C#CCCO)cc31)[C@H]2c1ccc(OCCO)cc1 was tested. Which composite z-score did it give?
**A.** Its composite z-score is -0.164.

**Q.** For COc1ccc(C(O)C2C=CC3C(=O)NC(=O)C3N2Nc2ccc(Cl)cc2Cl)c2ccccc12 (configuration not stated), which composite z-score is on record?
**A.** Its composite z-score is 0.828.

**Q.** How did the composite z-score turn out when COCCCNC(=O)[C@@]1(CCC(=O)OC(C)(C)C)COC(c2ccc(OCCCO)cc2)=N1 was run?
**A.** The composite z-score was 1.64.

**Q.** NC(=O)N1C(=O)C2C(C1=O)C1C=C(CCCO)C2C(C2CC2)N1Cc1sc2ccccc2c1Cl (configuration not stated) was tested. Which composite z-score did it give?
**A.** The composite z-score was 0.903.
